For 11 sequences, binding signal results are on record in article PMC8384837, “Expanding the binding specificity for RNA recognition by a PUF domain”.

Assay in all cases: yeast three-hybrid, YBZ-1, SC-Leu-His + 0.5 mM 3-AT, 4 days
Common to all, as to conditions: tags: N-Gal4 AD-HA kept; label: inside an RPR1-promoter hybrid RNA with tandem MS2 sites; ssRNA

Test [1] has as its target PUM1 PUF domain R2-LWY (Homo sapiens, UniProt Q14671 828-1176, N899L;Y900W;Q903Y). Put shortly:
(§1)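 Pumilio-1 PUF domain libraries, randomized at the three base-contacting residues of each repeat, were co-expressed with matching RNA elements from a centromeric plasmid in strain YBZ-1, which carries a LexA–MS2 coat fusion and a HIS3 reporter. Transformants grew for four days on SC-Leu (input) or on SC-Leu-His + 0.5 mM 3-AT (selection), and the repeat regions were PCR-amplified and Illumina-sequenced. The interaction score is the log change in variant frequency from input to selection. That logarithm is base 2, with a pseudocount of 1 where a variant was absent.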

For test [2], the target named is PUM1 PUF domain R3-RTR (Homo sapiens, UniProt Q14671 828-1176, C935R;R936T;Q939R). Put shortly:
as §1

In test [3] the target is PUM1 PUF domain R4-AMV (Homo sapiens, UniProt Q14671 828-1176, N971A;H972M;Q975V). Put shortly:
as §1

The target of test [4] is PUM1 PUF domain R5-HRM (Homo sapiens, UniProt Q14671 828-1176, C1007H;Q1011M). Put shortly: as §1
For test [5], the target named is PUM1 PUF domain R8-MWR (Homo sapiens, UniProt Q14671 828-1176, N1122M;Y1123W;Q1126R). The procedure, abridged:
as §1

The target in test [6] is PUM1 PUF domain R8-HWR (Homo sapiens, UniProt Q14671 828-1176, N1122H;Y1123W;Q1126R). The procedure, abridged:
as §1

Test [7] concerns the target PUM1 PUF domain R8-PYS (Homo sapiens, UniProt Q14671 828-1176, N1122P;Q1126S). Put shortly:
as §1

Test [8] addresses PUM1 PUF domain R5-LYM (Homo sapiens, UniProt Q14671 828-1176, C1007L;R1008Y;Q1011M). The procedure, abridged:
as §1

The target of test [9] is PUM1 PUF domain R5-KFT (Homo sapiens, UniProt Q14671 828-1176, C1007K;R1008F;Q1011T). The procedure, abridged:
as §1

For test [10], the target named is PUM1 PUF domain R1-TVE (Homo sapiens, UniProt Q14671 828-1176, S863T;R864V;Q867E). The procedure, abridged: as §1
Sequence of PUM1 PUF domain R1-TVE (Q14671 828-1176 S863T/R864V/Q867E): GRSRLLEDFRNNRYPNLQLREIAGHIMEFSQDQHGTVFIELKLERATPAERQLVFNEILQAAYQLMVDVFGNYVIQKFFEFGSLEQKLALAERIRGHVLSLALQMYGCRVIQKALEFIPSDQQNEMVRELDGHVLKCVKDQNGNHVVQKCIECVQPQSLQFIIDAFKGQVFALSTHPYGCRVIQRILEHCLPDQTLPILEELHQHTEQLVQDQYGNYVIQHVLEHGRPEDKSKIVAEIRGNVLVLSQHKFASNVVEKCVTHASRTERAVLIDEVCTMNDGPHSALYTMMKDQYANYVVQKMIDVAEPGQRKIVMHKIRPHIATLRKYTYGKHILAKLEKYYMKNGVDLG

Sequence of PUM1 PUF domain R5-HRM (Q14671 828-1176 C1007H/Q1011M): as the sequence (Q14671 828-1176 S863T/R864V/Q867E) above, with T36S, V37R, E40Q, C180H, Q184M counted along it
Sequence of PUM1 PUF domain R3-RTR (Q14671 828-1176 C935R/R936T/Q939R): as the sequence (Q14671 828-1176 S863T/R864V/Q867E) above, with T36S, V37R, E40Q, C108R, R109T, Q112R counted along it
Sequence of PUM1 PUF domain R4-AMV (Q14671 828-1176 N971A/H972M/Q975V): as the sequence (Q14671 828-1176 S863T/R864V/Q867E) above, with T36S, V37R, E40Q, N144A, H145M, Q148V counted along it
Sequence of PUM1 PUF domain R8-MWR (Q14671 828-1176 N1122M/Y1123W/Q1126R): as the sequence (Q14671 828-1176 S863T/R864V/Q867E) above, with T36S, V37R, E40Q, N295M, Y296W, Q299R counted along it
Sequence of PUM1 PUF domain R5-KFT (Q14671 828-1176 C1007K/R1008F/Q1011T): as the sequence (Q14671 828-1176 S863T/R864V/Q867E) above, with T36S, V37R, E40Q, C180K, R181F, Q184T counted along it
Sequence of PUM1 PUF domain R8-PYS (Q14671 828-1176 N1122P/Q1126S): as the sequence (Q14671 828-1176 S863T/R864V/Q867E) above, with T36S, V37R, E40Q, N295P, Q299S counted along it
Sequence of PUM1 PUF domain R2-LWY (Q14671 828-1176 N899L/Y900W/Q903Y): as the sequence (Q14671 828-1176 S863T/R864V/Q867E) above, with T36S, V37R, E40Q, N72L, Y73W, Q76Y counted along it
Sequence of PUM1 PUF domain R8-HWR (Q14671 828-1176 N1122H/Y1123W/Q1126R): as the sequence (Q14671 828-1176 S863T/R864V/Q867E) above, with T36S, V37R, E40Q, N295H, Y296W, Q299R counted along it
Sequence of PUM1 PUF domain R5-LYM (Q14671 828-1176 C1007L/R1008Y/Q1011M): as the sequence (Q14671 828-1176 S863T/R864V/Q867E) above, with T36S, V37R, E40Q, C180L, R181Y, Q184M counted along it

Turning to “GGCUAGAACUAGUGGAUCCCCCGGCGCCCGGCGGCUCGAGCCCGGGUAAGUGUAAAAAGUCUGCAUGCCGCCGGGCGCCAUGCCUGCAGGUCGACUCUAGAAAACAUG”, in test [1], the binding signal is 8.01 log2 enrichment (interaction score). As for “GGCUAGAACUAGUGGAUCCCCCGGCGCCCGGCGGCUCGAGCCCGGGUAAGUGUAAUUAGUCUGCAUGCCGCCGGGCGCCAUGCCUGCAGGUCGACUCUAGAAAACAUG”, in test [2], the binding signal is 4.46 log2 enrichment (interaction score). Take “GGCUAGAACUAGUGGAUCCCCCGGCGCCCGGCGGCUCGAGCCCGGGUAAGUGUAUAUAGUCUGCAUGCCGCCGGGCGCCAUGCCUGCAGGUCGACUCUAGAAAACAUG”: in [3], the binding signal is 1.51 log2 enrichment (interaction score). With “GGCUAGAACUAGUGGAUCCCCCGGCGCCCGGCGGCUCGAGCCCGGGUAAGUGUUAAUAGUCUGCAUGCCGCCGGGCGCCAUGCCUGCAGGUCGACUCUAGAAAACAUG”, the binding signal in test [4] is 4.33 log2 enrichment (interaction score). For “GGCUAGAACUAGUGGAUCCCCCGGCGCCCGGCGGCUCGAGCCCGGGUAAGGGUAAAUAGUCUGCAUGCCGCCGGGCGCCAUGCCUGCAGGUCGACUCUAGAAAACAUG”, the binding signal in test [5] is 2.37 log2 enrichment (interaction score). In the case of “GGCUAGAACUAGUGGAUCCCCCGGCGCCCGGCGGCUCGAGCCCGGGUAAGUGUACAUAGUCUGCAUGCCGCCGGGCGCCAUGCCUGCAGGUCGACUCUAGAAAACAUG”, the binding signal in test [3] is 1.83 log2 enrichment (interaction score). For “GGCUAGAACUAGUGGAUCCCCCGGCGCCCGGCGGCUCGAGCCCGGGUAAGCGUAAAUAGUCUGCAUGCCGCCGGGCGCCAUGCCUGCAGGUCGACUCUAGAAAACAUG”, the binding signal in test [5] is 4.99 log2 enrichment (interaction score); in test [6] it was 7.03 log2 enrichment (interaction score); in test [7], 3.23 log2 enrichment (interaction score). Take “GGCUAGAACUAGUGGAUCCCCCGGCGCCCGGCGGCUCGAGCCCGGGUAAGUGUAAAUAGUCUGCAUGCCGCCGGGCGCCAUGCCUGCAGGUCGACUCUAGAAAACAUG”: the binding signal in [4] was 1.49 log2 enrichment (interaction score); in test [5], 4.37 log2 enrichment (interaction score); in test [8] it was 2.36 log2 enrichment (interaction score); in test [2], 0.19 log2 enrichment (interaction score); in test [3], 3.03 log2 enrichment (interaction score). Consider “GGCUAGAACUAGUGGAUCCCCCGGCGCCCGGCGGCUCGAGCCCGGGUAAGUGUAAGUAGUCUGCAUGCCGCCGGGCGCCAUGCCUGCAGGUCGACUCUAGAAAACAUG”, for which, in [2], the binding signal was 1.03 log2 enrichment (interaction score). As for “GGCUAGAACUAGUGGAUCCCCCGGCGCCCGGCGGCUCGAGCCCGGGUAAGUGUCAAUAGUCUGCAUGCCGCCGGGCGCCAUGCCUGCAGGUCGACUCUAGAAAACAUG”, the values for the binding signal in test [4] and in [9] were 1.79 log2 enrichment (interaction score) and 5.09 log2 enrichment (interaction score), respectively. For the sequence “GGCUAGAACUAGUGGAUCCCCCGGCGCCCGGCGGCUCGAGCCCGGGUAAGUGUAAAUGGUCUGCAUGCCGCCGGGCGCCAUGCCUGCAGGUCGACUCUAGAAAACAUG”, the binding signal in [10] is 2.57 log2 enrichment (interaction score).
